Measurements from PubChem BioAssay AID1220 (Sanford-Burnham Center for Chemical Genomics, 2008).
In all, about 190,000 compounds went through this assay and about 1,300 (0.68%) were called active. The entries come from a sample that favours actives as a whole. A number with no mark means an inactive call. No stated cut-off is given here; in the data, active means inhibition above about 50%; inactive means the rest.

Target: Mannose-6-phosphate isomerase (Homo sapiens) (UniProt P34949)
Test: human PMI inhibitors, high substrate, primary screen, biochemical, fluorescence intensity, high mannose 6-phosphate (AID 1220)
Details: recombinant PMI enzyme, coupled fluorescence intensity; at 20 µM; hits give high values

Chain of Mannose-6-phosphate isomerase (Homo sapiens) (P34949 whole entry, looked up): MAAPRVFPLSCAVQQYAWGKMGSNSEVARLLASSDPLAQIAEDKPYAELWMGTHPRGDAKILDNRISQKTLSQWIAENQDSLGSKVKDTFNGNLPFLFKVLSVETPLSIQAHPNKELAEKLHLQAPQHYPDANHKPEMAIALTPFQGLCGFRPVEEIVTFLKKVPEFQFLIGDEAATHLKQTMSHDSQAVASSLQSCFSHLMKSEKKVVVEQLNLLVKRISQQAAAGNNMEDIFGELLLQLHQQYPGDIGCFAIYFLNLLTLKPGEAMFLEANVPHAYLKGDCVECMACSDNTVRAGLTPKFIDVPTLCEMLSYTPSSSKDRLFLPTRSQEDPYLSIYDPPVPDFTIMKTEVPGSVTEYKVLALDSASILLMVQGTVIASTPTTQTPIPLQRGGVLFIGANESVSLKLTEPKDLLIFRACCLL

Structure (SMILES) | inhibition
CCOC(=O)c1ccc(NCc2nc3ccccc3[nH]2)cc1 | -1.4%
CCCSc1cc(=O)n(-c2ccc(F)cc2)nc1C(=O)OCC | -6%
COc1ccc(Cn2cc(C(=O)c3ccccc3)c(=O)c3cc(OC)ccc32)cc1 | 15.1%
COc1ccccc1NC(=S)N1CCN(C(=O)c2ccco2)CC1 | -3%
COc1ccccc1N1CCN(C(=O)c2ccc3c(Cl)c4c(nc3c2)CCCC4)CC1 | 14.1%
O=C(c1cccc(F)c1)N1CCN(c2ccc([N+](=O)[O-])c3cccnc23)CC1 | 62.3% (active)
CCOC(=O)c1c(C)oc2c1cc(O)c1ccccc12 | 54.3% (active)
Nc1ccc(N2CCOCC2)c2nonc12 | 57% (active)
CCC(/C=C1\Sc2ccc(OC)cc2N1CCO)=C\c1sc2ccc(OC)cc2[n+]1CCO | 13%
O=C(NC(=S)Nc1cccc2ncccc12)c1ccco1 | 7.2%
CC(C)OC(=O)CSc1nnc2c(n1)[nH]c1ccc(F)cc12 | -5.2%
Cc1sc(/N=C/c2c(O)ccc3ccccc23)c(C#N)c1C | -3.6%
O=[N+]([O-])c1cc2c(cc1/C=N/n1cnnc1)OCO2 | 13%
O=C(c1ccc(-c2ccccc2)cc1)N1CCC(C(=O)N2CCCC2)CC1 | 5.4%
O=C(N1CCOCC1)N(CCN1CCOCC1)Cc1cccc2ccccc12 | 6.2%
COc1cc(CNc2ccc(N3CCCC3)cc2)ccc1OCc1ccccc1 | 71.5% (active)
COc1cc2c(cc1OC)CN(C1CC(=O)N(c3c(C)cccc3C)C1=O)CC2 (configuration not stated) | 2.1%
Cc1cccc(C)c1NC(=O)C1=C(O)c2sccc2N(C)S1(=O)=O | 2.2%
CC(NC(=O)C1CCCN(S(=O)(=O)c2cnc[nH]2)C1)c1ccccc1 (configuration not stated) | -0.1%
O=C1/C(=C\c2cccs2)SC(=S)N1C1CCS(=O)(=O)C1 (configuration not stated) | 12%
CCCN(C(=O)CSc1nc2c(cnn2-c2ccccc2)c(=O)[nH]1)C1CCS(=O)(=O)C1 (configuration not stated) | -13.4%
Cc1ccc(NC(=S)N(Cc2ccco2)C2CCN(C(C)C)CC2)cc1 | -8.2%
CCCn1c(SCC(=O)NCc2ccc(OC)cc2)n[nH]c1=O | 11.2%
COc1ccc(C=Nc2cccc3ncccc23)cc1 | 63.3% (active)
CC(C)(C)NC(=O)Nc1ccc2nccnc2c1 | 35.1%
CCC(C)(C(=O)NC1CCCC1)N(Cc1cccs1)C(C)=O (configuration not stated) | 0.2%
C=CCn1c(=N)c(C(=O)OCC)cc2c(=O)n3cc(C)ccc3nc21 | -2.4%
